Here are results for 109 compounds from PubChem BioAssay AID492993 (Johns Hopkins Ion Channel Center, 2010).

In all, about 4,900 compounds went through this assay and about 200 (4.1%) were called active.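 How the source made its calls: active means thallium signal drop more than 5 SD beyond the mean of the no-compound control wells, seen in both duplicate plates; inactive means the rest.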 These entries were drawn from the full list.

For this experiment, the target named is Inward rectifier potassium channel 2 (Mus musculus) (UniProt P35561). In words: off-target Kir2.1 potassium flux block – cell-based, HEK293, thallium flux, selectivity assay for KCNK9 modulator project, confirmation (AID 492993).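 On inhibition: signal is fluorescence rise after thallium addition divided by baseline fluorescence; plate controls were assay buffer only for no effect and full block by chlorpromazine control for full effect.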 Conditions: Kir2.1 cells, FluxOR thallium flux fluorescence, at 10 µM; hits give high values.
Chain of Inward rectifier potassium channel 2 (Mus musculus) (P35561 whole entry, looked up): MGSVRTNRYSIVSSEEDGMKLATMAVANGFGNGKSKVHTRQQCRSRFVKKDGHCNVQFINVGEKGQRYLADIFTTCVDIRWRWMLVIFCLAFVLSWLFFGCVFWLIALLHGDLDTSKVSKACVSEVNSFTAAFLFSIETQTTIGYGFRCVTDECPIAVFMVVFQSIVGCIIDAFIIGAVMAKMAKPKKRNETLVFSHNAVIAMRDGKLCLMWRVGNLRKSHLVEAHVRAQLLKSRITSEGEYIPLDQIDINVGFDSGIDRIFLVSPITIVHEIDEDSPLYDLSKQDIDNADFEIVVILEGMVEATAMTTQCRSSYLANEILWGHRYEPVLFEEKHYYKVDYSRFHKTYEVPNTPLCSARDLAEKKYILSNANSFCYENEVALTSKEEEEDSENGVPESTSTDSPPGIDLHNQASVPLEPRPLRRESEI
A word on the inhibition: it is the change of the read-out against control, counted positive when it falls. Turning to `C[C@@]12C(=O)N(c3cccc(Br)c3)C(=O)N1[C@H](c1ccc(Cl)cc1)[C@@H]1C(=O)N(C3CCCCC3)C(=O)[C@@H]12`, the inhibition entry was “inactive”.
The entry for `CC(C)(C)SCCSC1=CC(=O)CC(c2ccccc2)C1` (centres undefined) is “inactive”; for `Cc1ccc(OS(=O)(=O)c2ccc(-c3csc(C)n3)s2)c(C)c1` it is “inactive”.
On to `CC(C)N(C(=O)CSc1nc(COc2ccccc2)nc2ccccc12)C(C)C`, for which the inhibition result is “inactive”.
The entry for `COc1cccc(C(=O)NCCSc2ccc(Br)cc2)c1` is “inactive”; for `CC(C)C(=O)Nc1cccc(NC(=S)NC(=O)C(c2ccccc2)c2ccccc2)c1` it is “inactive”; for `CCC1(C)Cc2c(sc3[nH]c(=S)n(Cc4ccccc4)c(=O)c23)CO1` (centres undefined) it is “inactive”.
The value for `COc1ccc(Nc2ncnc3sc(-c4ccccc4)cc23)c(OC)c1` was “inactive”; that for `CC1(C)CC(N2CCN(C(c3ccccc3)c3ccccc3)CC2)=CC(=[N+]2CCCCC2)C1` was 65% (active).
As for `CCOC(=O)C1=C(C)Nc2sc(C(=O)c3ccc(Br)cc3)c(N)c2C1c1ccc(C(=O)OC)cc1` (centres undefined), the inhibition entry was “inactive”.
The entry for `COc1cccc2sc(NNC(=O)c3nc4ccccc4s3)nc12` is “inactive”; for `COC(=O)c1cccc(C(=O)N2CCCC(Nc3ccc4c(c3)OCCO4)C2)c1` (centres undefined) it is “inactive”.
Turning to `O=C(NCCc1ccccc1)c1ccc2c(c1)N(Cc1ccccc1)CCS2`, the inhibition entry was “inactive”.
The value for `CN(c1ccccc1)S(=O)(=O)c1cccc(NC(=O)Cc2c(F)cccc2Cl)c1` was 28.5% (active); that for `Cc1ccc(C(=O)/C=C/c2c(C)nn(-c3ccccc3)c2Cl)cc1` was “inactive”.
`CCCCC(=O)Nc1ccccc1N1CCN(c2ccc(F)cc2)CC1`: the inhibition entry is “inactive”.
Consider `CCOc1ccccc1NC(=O)C1CCCN(S(=O)(=O)c2ccccc2)C1` (centres undefined), for which the inhibition result was “inactive”.
The entry for `CC1(C)CC(=O)CC2(C1)NCC(c1ccccc1Cl)c1c2[nH]c2ccccc12` (centres undefined) is “inactive”.
For the compound `CCOC(=O)c1c(NC(=O)CSc2cn(CC)c3ccccc23)sc2c1CCC2`, the inhibition result was “inactive”.
The entry for `CCc1ccccc1NC(=O)/C(=C/c1ccccc1)c1ccccc1` is “inactive”; for `CCN(CC)C(=O)CC1(c2ccccc2OC)CCOC(C(C)C)C1` (centres undefined) it is “inactive”; for `Cc1ccc(N2CCN(S(=O)(=O)c3ccc(F)cc3)CC2)c(C)c1` it is “inactive”.
For the compound `O=S(=O)(c1ccc(F)cc1)N1CCN(Cc2ccccc2C(F)(F)F)CC1`, the inhibition entry is “inactive”.
With `COc1ccc(CCNC(=O)c2ccccc2OCc2ccccc2)cc1`, the inhibition was 54.5% (active).
The value for `O=C(COC(=O)/C(=C/c1cccs1)c1cccs1)NCc1ccccc1Cl` was “inactive”; that for `COc1ccccc1/C=C/C=N/n1c(-c2ccc(Cl)cc2Cl)n[nH]c1=S` was “inactive”.
The entry for `CCOC(=O)N1CCN(C(=O)COc2ccc3oc4c(c3c2)CCCC4)CC1` is “inactive”; for `Cc1ccc(SCC(=O)c2cc(C)c(OC(=S)N(C)C)c(C)c2)cc1` it is “inactive”; for `Cc1ccc(C2=NN(C)c3nc4ccccc4n3C2)cc1` it is “inactive”.
The entry for `O=C(CSCc1ccc(Br)cc1)Nc1ccc(S(=O)(=O)N2CCCCCC2)cc1` is “inactive”; for `COc1ccccc1NC(=O)CSc1nc2sc(C)c(C)c2c(=O)n1Cc1ccco1` it is “inactive”; for `Cc1cc(OC(C)C(=O)Nc2ccc(S(=O)(=O)Nc3onc(C)c3C)cc2)cc(C)c1Cl` (centres undefined) it is “inactive”.
As for `O=C1N=C2SCCN2/C1=C\c1c(Cl)cccc1Cl`, the inhibition result was “inactive”.
The entry for `CC(C)(C)NC(=O)NC(=O)CN1CCC(Cc2ccccc2)CC1` is “inactive”.
The entry for `CCOc1cccc(OCCCOc2cccc3cccnc23)c1` is “inactive”; for `Clc1cccc(-c2nc3nc4ccccc4nc3n2Cc2ccco2)c1` it is “inactive”; for `Cc1ccc(OCc2cc(C(=O)N(C)CCc3ccccc3)no2)cc1C` it is “inactive”.
The value for `COCCNc1cc(-c2ccccc2)nc2cc(-c3cccc(F)c3)nn12` was “inactive”; that for `CN(C)c1ccc(C(CNC(=O)c2ccc(F)cc2)c2c[nH]c3ccccc23)cc1` (centres undefined) was “inactive”.
Take `COc1cc(Cl)c(S(=O)(=O)N2CCN(Cc3ccc4c(c3)OCO4)CC2)cc1Cl`: the inhibition entry was “inactive”.
The entry for `CCN(CC)S(=O)(=O)c1ccc(N(C)Cc2ccc(C(F)(F)F)cc2)nc1` is “inactive”; for `CCOC(=O)C(C)Sc1nc2ccccc2c(=O)n1CC1CCCCC1` (centres undefined) it is “inactive”.
The value for `O=C(Nc1ccc(Oc2ccccc2)cc1)c1ccco1` was “inactive”.
The value for `COc1ccc([N+](=O)[O-])cc1-c1nc2ccccc2nc1-c1ccccc1` was “inactive”; that for `CCCC(=O)n1nc(NCc2ccc(OC)cc2)nc1NCc1ccc(OC)cc1` was “inactive”; that for `COc1cccc(OC)c1C(=O)Nc1sc2c(c1C(N)=O)CCCC2` was “inactive”.
Regarding `CCOC(=O)c1c(NC(=O)CCCN2CCOCC2)sc2c1CC(C)(C)OC2`, the inhibition entry is “inactive”.
The value for `CCCC1=Nc2cc(C(=O)NCc3ccco3)ccc2Sc2ccccc21` was “inactive”; that for `COc1ccc(OC)c(-c2csc(-c3cccs3)n2)c1` was “inactive”.
The value for `FC(F)(F)c1cc(-c2ccco2)nc(NCc2ccc(Cl)cc2)n1` was “inactive”; that for `COc1ccc(C(CCN(Cc2ccc(OC)c(OC)c2)C(=O)CCl)c2ccccc2)cc1` (centres undefined) was “inactive”.
Consider `Cc1cc(C=O)c(C)n1-c1ccc(NC2CCCCC2)c([N+](=O)[O-])c1`, for which the inhibition result was “inactive”.
For `O=C1CC(c2ccccc2)=NN1c1ccc([N+](=O)[O-])cc1`, the inhibition result was “inactive”.
For `Cc1ccc(NC2CCCN(C(=O)CCC3(C)CC3)C2)cc1C` (centres undefined), the inhibition result is “inactive”.
Regarding `CCCCNC(=S)N/N=C1\CCCCc2ccccc21`, the inhibition entry was “inactive”.
Take `Cc1cccc2cc(CN(Cc3nnnn3Cc3ccccc3)C3CCCC3)c(=O)[nH]c12`: the inhibition entry was “inactive”.
On to `O=C1CC(NNc2ccccc2)C(=O)N1c1cccc(Cl)c1` (centres undefined), for which the inhibition result was “inactive”.
As to `Cc1ccc(C)c(NC(=S)NNC(=S)Nc2ccc(C(C)C)cc2)c1`, the inhibition entry was “inactive”.
As for `N#Cc1nc(Cc2cccc3ccccc23)oc1NCc1ccc2c(c1)OCO2`, the inhibition is 51% (active).
As for `O=C1c2ccccc2C2=Nc3ccccc3SC(c3ccccc3F)C12` (centres undefined), the inhibition result is “inactive”.
For the compound `CCn1cnc2scc(-c3ccc(C)c(C)c3)c2c1=O`, the inhibition entry is “inactive”.
For the compound `CCOC(=O)CSc1nc2c(sc(=S)n2CCc2ccccc2)c(=O)n1Cc1ccco1`, the inhibition result was “inactive”.
The value for `Oc1ccc(/C=N/Nc2nc(-c3ccccc3F)nc3ccccc23)c(O)c1` was “inactive”; that for `COc1cccc(NC(=S)N(CCc2c(C)[nH]c3ccccc23)Cc2ccco2)c1` was “inactive”; that for `COc1ccc2c(c1)C(c1cccs1)=NNC(c1cccnc1)=N2` was “inactive”.
With `Cc1ccccc1CSCCNC(=O)c1ccc(N(C)S(=O)(=O)c2ccccc2)cc1`, the inhibition result is “inactive”.
For `Cc1ccc(NC(=O)c2cc([N+](=O)[O-])ccc2Cl)c(O)c1`, the inhibition result was “inactive”.
In the case of `CC1=CC(C)(C)N(C(=O)CSc2nnc(-c3ccccc3)o2)c2ccc(C)cc21`, the inhibition result was “inactive”.
As for `COc1ccc(/C=C2\CCc3ccccc3C2=O)c(OC)c1OC`, the inhibition result was “inactive”.
As to `COc1cccc2cc(C(C)N(CCCN3CCOCC3)C(=O)Nc3ccc(Cl)cc3)oc12` (centres undefined), the inhibition entry is “inactive”.
Turning to `CC1=C/C(=N\OS(=O)(=O)c2ccccc2)C=CC1=O`, the inhibition entry was “inactive”.
With `COc1ccccc1C(c1nnnn1C(C)(C)C)N1CCN(Cc2ccccc2)CC1` (centres undefined), the inhibition entry was “inactive”.
The value for `CCOC(=O)[C@@H]1[C@H]2COc3ccc(Br)cc3[C@H]2N2C(=O)N(c3ccc(Cl)cc3)C(=O)[C@@]12C` was “inactive”; that for `CCCN1C(=O)C(Cc2nc3ccccc3c(=O)n2-c2ccccc2)c2cc(C)ccc21` (centres undefined) was “inactive”.
As for `CCC(c1nnnn1Cc1ccco1)N(CCc1ccccc1)Cc1cc2cccc(C)c2[nH]c1=O` (centres undefined), the inhibition entry was “inactive”.
The value for `O=C(C[C@H]1C(=O)N(c2ccc(F)c(F)c2)C[C@@H]1Cc1ccccc1)Nc1ccccc1` was “inactive”; that for `Cc1cc(C)cc(OCC(=O)Nc2cc(NC(=O)COc3cc(C)cc(C)c3)cc(C(=O)O)c2)c1` was “inactive”; that for `O=C(Cn1cc(C(=O)c2cccs2)c2ccccc21)NCc1cccs1` was “inactive”.
The entry for `CC1=NN(c2cccc(Cl)c2)C(=O)C12CC(C)=C(C)CS2` (centres undefined) is “inactive”.
Turning to `O=C(CNCCC1=CCCCC1)Nc1ccccc1N1CCCCCC1`, the inhibition was 34.5% (active).
The value for `Cc1cccc(N(C)C(=O)CN2C(=O)COc3ccc(S(=O)(=O)N4CCCCCC4)cc32)c1` was “inactive”; that for `Cn1nc(-c2ccccc2)c(CSc2cccc(Cl)c2)c1Cl` was “inactive”; that for `CCOC(=O)Cc1cc(=O)[nH]c(=O)[nH]1` was “inactive”.
As for `Brc1ccc(C2CC(c3ccccc3)=Nc3ccccc3N2)cc1` (centres undefined), the inhibition entry is “inactive”.
The entry for `CCCCOC(=O)CCCc1ccc([N+](=O)[O-])cc1[N+](=O)[O-]` is “inactive”.
`O=C(Nc1ccccc1[N+](=O)[O-])C1C(c2ccccc2)=C1c1ccccc1`: the inhibition result is “inactive”.
The value for `CCCCn1ccnc1C(=O)c1cccc(S(=O)(=O)N2c3ccccc3CC2C)c1` (centres undefined) was “inactive”; that for `Cc1onc(-c2ccc(Cl)cc2)c1-c1ccnn1S(=O)(=O)c1ccc(Cl)cc1` was “inactive”; that for `COc1ccc(C2CC(c3cccs3)=NN2c2ccccc2)cc1` (centres undefined) was “inactive”.
The value for `O=C(/C=C/NNC(=O)c1cccc(Br)c1)c1ccccc1` was “inactive”; that for `C=CCN(N=Nc1cccc([N+](=O)[O-])c1)c1cccc([N+](=O)[O-])c1` was “inactive”.
The entry for `CCC(C)(C)n1nnnc1C(c1cccs1)N1CCN(c2nc3ccccc3s2)CC1` (centres undefined) is “inactive”.
As for `Cc1ccc(C2=Nc3c(ccc4ccccc34)C(c3ccncc3)=NN2)cc1`, the inhibition entry is “inactive”.
The value for `CCCSc1nc(NCc2ccco2)c2c3c(sc2n1)COC(C)(CC)C3` (centres undefined) was “inactive”.
On to `Cc1nc(N2CCN(c3ccccn3)CC2)c2c(C)c(C(=O)Nc3ccc(F)c(Cl)c3)sc2n1`, for which the inhibition result is “inactive”.
The value for `Cc1ccc(-c2csc(NCCc3nc4cc(Cl)c(Cl)cc4n3CCOCCO)n2)cc1` was “inactive”; that for `Cc1ccccc1N1CCN(Cc2nc(Cc3ccccc3F)no2)CC1` was “inactive”; that for `CCOC(=O)C1(CCOc2ccccc2)CCN(Cc2cc(OC)c(O)cc2Cl)CC1` was “inactive”.
`COc1ccc(CCNc2ncnc3c2nnn3Cc2ccccc2)cc1`: the inhibition result was “inactive”.
Regarding `Cc1cc(Cl)ccc1C(=O)C1CCCN(C(=O)CCN2CCCO2)C1` (centres undefined), the inhibition result was “inactive”.
The value for `Cc1[nH]c2ccccc2c1CCN(Cc1cccs1)C(=S)NC(C)(C)C` was “inactive”; that for `Cc1ccccc1CSc1nnc(CCCCCNC(=O)OC(C)(C)C)o1` was “inactive”.
For `Cc1cccc(C(=O)Nc2ccccc2N2CCN(c3ccc(F)cc3)CC2)c1`, the inhibition entry was “inactive”.
The entry for `CCOc1ccc(C2c3[nH]c4ccccc4c3CCN2Cc2cccn2-c2ncccn2)cc1` (centres undefined) is “inactive”; for `C=CCc1cc(S(=O)(=O)c2ccc(O)c(CC=C)c2)ccc1O` it is “inactive”.
Take `O=C(N/N=C/c1ccccn1)c1cccc(NC(=O)c2ccc(Cl)cc2)c1`: the inhibition entry is “inactive”.
The value for `O=C(Nc1ccc2c(c1)CCC2)c1cccc(S(=O)(=O)Nc2ccccc2Cl)c1` was “inactive”.
On to `Cc1cc2ccccn2c1C(=O)c1cccc(F)c1`, for which the inhibition entry was “inactive”.
As for `O=S(=O)(Nc1cccc(Oc2ccc(Cl)cc2)n1)c1ccc(F)cc1`, the inhibition entry was “inactive”.
